Results filed as inconclusive are left out. Unmarked numbers belong to inactive results. Activity calls are given as the source filed them. The call rests on the fitted dose curve; in most records, active means well fitted inhibition curve with a large enough effect in the polarisation, with a control signal flat (not every such curve was filed as active); inconclusive means small, poorly fitted or top-dose-only effect, or effect the other way, or a change in a side signal; inactive means no such curve, though single readings can be large or run the other way; the % refers to the polarisation.
Assay: Confirmation of Inhibitors Targeting the Menin-MLL Interaction in MLL Related Leukemias: Competition With Texas Red Labeled MLL-derived Mutant Peptide
Details: fluorescence polarization, Texas Red MLL peptide displacement; series mostly up to 94.6 µM; FP change, negative = inhibition: at the top concentration
In short: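 FP competition using menin at 200 nM with Texas Red-labeled mutant MLL peptide (50 nM) plus fluorescein MLL-w.t. peptide (25 nM) in 50 mM Tris-HCl pH 7.5, 50 mM NaCl, 1 mM DTT, 0.05% BSA; compound added, 1 hr ambient; polarization read per label.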
On the % scale 0 is the no-effect control and ±100 the full control effect; potency means the concentration at half of the fitted maximal effect.

In the case of `COc1ccccc1NS(=O)(=O)c1cc(N2Cc3ccccc3C2=N)ccc1N1CCOCC1`, the Potency is reported as 50.1 µM (active).
For `c1cc(CN2CCCNCCNCCCNCC2)ccc1CN1CCCNCCNCCCNCC1`, the Potency was 22.4 µM (active).
With `O=C(/C=C/c1ccccc1)Nc1nnc(SCC(=O)c2ccc3ccccc3c2)s1` the Potency was 17.8 µM (active).
In the case of `CCOC(=O)c1cnc2ccc(OCC)cc2c1N1CCN(C)CC1`, the Potency is reported as 31.7 µM (active).
With `Cc1cc2[nH]c3c(c[n+](C)c4ccccc34)c2cc1C` the Potency was 56.4 µM (active).

Point of comparison: `O=C(Cn1c(=O)c2c3c(sc2n(Cc2ccccc2)c1=O)CCCC3)NCCO`, “FP change, negative = inhibition” value 2.49% [at 288 µM]. Against it:
- CN(C)CCc1c[nH]c2ccc(CC3COC(=O)N3)cc12 (configuration not stated) — lower, -9.96% [at 288 µM]
- Cc1cnc(NC(=O)C2C(=O)c3ccccc3S(=O)(=O)N2C)s1 (configuration not stated) — higher, 8.84% [at 288 µM]

Point of comparison: `CCCCC(=O)NC(=S)Nc1nnn(CCC)n1`, “FP change, negative = inhibition” value -5.61%. Against it:
- CCc1ccc(CNC(=O)CCS(=O)(=O)Cc2ccccc2F)cc1 — higher, 20.1%
- COc1ccccc1N(CC1CO1)S(=O)(=O)c1ccccc1 (configuration not stated) — higher, 6.9%
- Cc1ccc(C)n1-c1ccc(N(C)C)cc1 — higher, -2.7%
- COCC(=O)Nc1cccc2ccccc12 — lower, -27.4%
- COc1cc(NC(=O)c2cccnc2)c(OC)cc1NC(=O)c1ccc(Br)cc1 — higher, 8.48%
- CCc1nnc(NC(=O)C2(C)COC(c3ccc(OC)cc3)OC2)s1 (configuration not stated) — higher, 12.7%
- COCCNC(=O)C(OC(=O)c1nsc(Cl)c1Cl)C(C)C (configuration not stated) — higher, 11.4%
- O=C(C1CCCN(Cc2cccc(Cl)c2)C1)N1CCCCC1 (configuration not stated) — higher, 17.5%
